# Data published in PMC5540273 (PLoS ONE, 2017).
# Where “and” joins values, the source holds several entries; their conditions need not be identical. Identical values can stand only once. Like-named read-outs stand apart in the source and are kept apart here.
# Assays:
# [1] = tested on: PDGFRB; conditions: concentration: 1 μM, replicates: in singlicate, n = 1
# [2] = tested on: PDPK1; conditions: concentration: 1 μM, replicates: in singlicate, n = 1
# [3] = tested on: PFTAIRE2; conditions: concentration: 1 μM, replicates: in singlicate, n = 1
# [4] = tested on: T1, PFTK1; conditions: concentration: 1 μM, replicates: in singlicate, n = 1
# T1 construct: gene CDK14
# [5] = tested on: PHKG1; conditions: concentration: 1 μM, replicates: in singlicate; n = 1
# [6] = tested on: PHKG2; conditions: concentration: 1 μM, replicates: in singlicate, n = 1
# [7] = tested on: PIK3C2B; conditions: concentration: 1 μM, replicates: in singlicate, n = 1
# [8] = tested on: PIK3C2G; conditions: concentration: 1 μM, replicates: in singlicate, n = 1
# [9] = tested on: PIK3CA; conditions: concentration: 1 μM, replicates: in singlicate; n = 1
# [10] = tested on: PIK3CB; conditions: concentration: 1 μM, replicates: in singlicate, n = 1
# [11] = tested on: PIK3CD; conditions: concentration: 1 μM, replicates: in singlicate, n = 1
# [12] = tested on: PIK3CG; conditions: concentration: 1 μM, replicates: in singlicate, n = 1
# [13] = tested on: T2, PIK4CB; conditions: concentration: 1 μM, replicates: in singlicate, n = 1
# T2 construct: gene PI4KB
# [14] = tested on: PIKFYVE; conditions: concentration: 1 μM, replicates: in singlicate, n = 1
# [15] = tested on: PIM1; conditions: concentration: 1 μM, replicates: in singlicate, n = 1
# [16] = tested on: PIM2; conditions: concentration: 1 μM, replicates: in singlicate, n = 1
# [17] = tested on: PIM3; conditions: concentration: 1 μM, replicates: in singlicate; n = 1
# [18] = tested on: PIP5K1A; conditions: concentration: 1 μM, replicates: in singlicate; n = 1
# [19] = tested on: PIP5K1C; conditions: concentration: 1 μM, replicates: in singlicate, n = 1
# [20] = tested on: PIP5K2B; conditions: concentration: 1 μM, replicates: in singlicate; n = 1
# 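Further: KINOMEscan kinase panel screen.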
compound,measurement,setting,value
C[C@@H]1CCN(C(=O)CO)C[C@@H]1N(C)c1ncnc2[nH]ccc12,%Inh,[1],14%
same,%Inh,[2],0%
same,%Inh,[3],0%
same,%Inh,[4],0%
same,%Inh,[5],4%
same,%Inh,[6],0%
same,%Inh,[7],0%
same,%Inh,[8],3%
same,%Inh,[9],0%
same,%Inh,[10],0%
same,%Inh,[11],5%
same,%Inh,[12],0%
same,%Inh,[13],0%
same,%Inh,[14],48%
same,%Inh,[15],0%
same,%Inh,[16],0%
same,%Inh,[17],0%
same,%Inh,[18],16%
same,%Inh,[19],0%
same,%Inh,[20],0%
COc1ccc(-c2nc3n(c2-c2ccncc2)CCC3)cc1 [SKF-104493],%Inh,[1]; 1 µM,5% and 23%
same,%Inh,[2]; 1 µM,21% and 0%
same,%Inh,[3]; 1 µM,29% and 9%
same,%Inh,[4]; 1 µM,0% and 34%
same,%Inh,[5],0%
same,%Inh,[6]; 1 µM,0% and 20%
same,%Inh,[7]; 1 µM,13% and 0%
same,%Inh,[8]; 1 µM,19% and 0%
same,%Inh,[9],0%
same,%Inh,[10]; 1 µM,19% and 0%
same,%Inh,[11]; 1 µM,5% and 25%
same,%Inh,[12]; 1 µM,11% and 1%
same,%Inh,[13]; 1 µM,0% and 10%
same,%Inh,[14]; 1 µM,11% and 0%
same,%Inh,[15]; 1 µM,0% and 50%
same,%Inh,[16]; 1 µM,2% and 0%
same,%Inh,[17],0%
same,%Inh,[18],27%
same,%Inh,[19]; 1 µM,25% and 5%
same,%Inh,[20],0%
CC(C)N1CCC(n2cnc(-c3ccc(F)cc3)c2-c2ccnc(N)n2)CC1 [SB-223132],%Inh,[1],0%
same,%Inh,[2],5%
same,%Inh,[3],0%
same,%Inh,[4],2%
same,%Inh,[5],28%
same,%Inh,[6],0%
same,%Inh,[7],0%
same,%Inh,[8],0%
same,%Inh,[9],0%
same,%Inh,[10],0%
same,%Inh,[11],0%
same,%Inh,[12],7%
same,%Inh,[13],0%
same,%Inh,[14],10%
same,%Inh,[15],29%
same,%Inh,[16],22%
same,%Inh,[17],10%
same,%Inh,[18],54%
same,%Inh,[19],49%
same,%Inh,[20],0%
COc1cc2c(Nc3cccc(NC(=O)c4ccccc4)c3)ncnc2cc1OCCCN1CCOCC1 [GSK223810],%Inh,[1],85%
same,%Inh,[2],100%
same,%Inh,[3],16%
same,%Inh,[4],0%
same,%Inh,[5],5%
same,%Inh,[6],12%
same,%Inh,[7],0%
same,%Inh,[8],0%
same,%Inh,[9],0%
same,%Inh,[10],0%
same,%Inh,[11],0%
same,%Inh,[12],0%
same,%Inh,[13],0%
same,%Inh,[14],0%
same,%Inh,[15],0%
same,%Inh,[16],0%
same,%Inh,[17],5%
same,%Inh,[18],0%
same,%Inh,[19],26%
same,%Inh,[20],2%
CN1CCC(n2cnc(-c3ccc(F)cc3)c2-c2ccnc(NC3CCNCC3)n2)CC1 [SB-229482],%Inh,[1],29%
same,%Inh,[2],0%
same,%Inh,[3],17%
same,%Inh,[4],0%
same,%Inh,[5],0%
same,%Inh,[6],16%
same,%Inh,[7],0%
same,%Inh,[8],0%
same,%Inh,[9],0%
same,%Inh,[10],37%
same,%Inh,[11],0%
same,%Inh,[12],34%
same,%Inh,[13],31%
same,%Inh,[14],40%
same,%Inh,[15],1%
same,%Inh,[16],0%
same,%Inh,[17],2%
same,%Inh,[18],0%
same,%Inh,[19],0%
same,%Inh,[20],0%
Cc1ccc(O)cc1Nc1cc(C(F)(F)F)nc2ccc(-c3ccncc3)cc12 [GW630823],%Inh,[1],10%
same,%Inh,[2],0%
same,%Inh,[3],34%
same,%Inh,[4],5%
same,%Inh,[5],14%
same,%Inh,[6],5%
same,%Inh,[7],0%
same,%Inh,[8],15%
same,%Inh,[9],1%
same,%Inh,[10],0%
same,%Inh,[11],0%
same,%Inh,[12],0%
same,%Inh,[13],0%
same,%Inh,[14],0%
same,%Inh,[15],4%
same,%Inh,[16],3%
same,%Inh,[17],11%
same,%Inh,[18],0%
same,%Inh,[19],0%
same,%Inh,[20],0%
CCn1c(-c2ccncc2)nc2cnccc21 [SB-735216],%Inh,[1],1%
same,%Inh,[2],0%
same,%Inh,[3],0%
same,%Inh,[4],3%
same,%Inh,[5],3%
same,%Inh,[6],0%
same,%Inh,[7],19%
same,%Inh,[8],0%
same,%Inh,[9],0%
same,%Inh,[10],0%
same,%Inh,[11],0%
same,%Inh,[12],14%
same,%Inh,[13],21%
same,%Inh,[14],0%
same,%Inh,[15],0%
same,%Inh,[16],0%
same,%Inh,[17],21%
same,%Inh,[18],28%
same,%Inh,[19],0%
same,%Inh,[20],23%
Fc1cccc(COc2ccc(Nc3ncnc4nn5ccccc5c34)cc2Cl)c1 [GW689066],%Inh,[1],13%
same,%Inh,[2],0%
same,%Inh,[3],4%
same,%Inh,[4],0%
same,%Inh,[5],2%
same,%Inh,[6],0%
same,%Inh,[7],0%
same,%Inh,[8],0%
same,%Inh,[9],0%
same,%Inh,[10],41%
same,%Inh,[11],0%
same,%Inh,[12],0%
same,%Inh,[13],0%
same,%Inh,[14],0%
same,%Inh,[15],0%
same,%Inh,[16],0%
same,%Inh,[17],0%
same,%Inh,[18],40%
same,%Inh,[19],43%
same,%Inh,[20],7%
Cc1ccc(NC(=O)c2cccc(C#N)c2)cc1-c1ccc(C(=O)Nc2ccncc2)cc1 [GSK1398463],%Inh,[1],100%
same,%Inh,[2],17%
same,%Inh,[3],13%
same,%Inh,[4],27%
same,%Inh,[5],2%
same,%Inh,[6],0%
same,%Inh,[7],5%
same,%Inh,[8],4%
same,%Inh,[9],6%
same,%Inh,[10],0%
same,%Inh,[11],1%
same,%Inh,[12],0%
same,%Inh,[13],11%
same,%Inh,[14],0%
same,%Inh,[15],9%
same,%Inh,[16],0%
same,%Inh,[17],0%
same,%Inh,[18],0%
same,%Inh,[19],38%
same,%Inh,[20],23%
CCc1nc(-c2cccc(N(C)S(=O)(=O)c3ccccc3)c2)c(-c2ccnc(Nc3ccc(N4CCN(C(C)=O)CC4)nc3)n2)s1 [GSK1645895],%Inh,[1],32%
same,%Inh,[2],0%
same,%Inh,[3],25%
same,%Inh,[4],20%
same,%Inh,[5],0%
same,%Inh,[6],0%
same,%Inh,[7],0%
same,%Inh,[8],0%
same,%Inh,[9],0%
same,%Inh,[10],0%
same,%Inh,[11],0%
same,%Inh,[12],4%
same,%Inh,[13],10%
same,%Inh,[14],0%
same,%Inh,[15],17%
same,%Inh,[16],0%
same,%Inh,[17],11%
same,%Inh,[18],0%
same,%Inh,[19],0%
same,%Inh,[20],0%
COc1cc2ncnc(Nc3ccc(OCc4ccccc4Br)c(Cl)c3)c2cc1OC.Cl [GI261590],%Inh,[1],0%
same,%Inh,[2],0%
same,%Inh,[3],4%
same,%Inh,[4],29%
same,%Inh,[5],3%
same,%Inh,[6],0%
same,%Inh,[7],0%
same,%Inh,[8],0%
same,%Inh,[9],0%
same,%Inh,[10],45%
same,%Inh,[11],0%
same,%Inh,[12],0%
same,%Inh,[13],0%
same,%Inh,[14],28%
same,%Inh,[15],0%
same,%Inh,[16],0%
same,%Inh,[17],15%
same,%Inh,[18],34%
same,%Inh,[19],56%
same,%Inh,[20],11%
